USP28 block – inhibitors of human USP28 deubiquitinase. inhibition, % at 25 µM. 47,000 tested, 3% active. purified USP28, Ub-rhodamine cleavage fluorescence, 30 min. AID 1645857, 2021. Ubiquitin carboxyl-terminal hydrolase 28 (Homo sapiens), Q96RU2
USP30 block – inhibitors of human USP30 deubiquitinase; 47,000 tested, 5.3% active; AID 1645860, 2021; Ubiquitin carboxyl-terminal hydrolase 30 (Homo sapiens), Q70CQ3; purified USP30, Ub-rhodamine cleavage fluorescence; inhibition, % at 25 µM
USP17 inh – inhibitors of human USP17 deubiquitinase. AID 1645855, 2021. inhibition, % at 50 µM. Ubiquitin carboxyl-terminal hydrolase 17-like protein 5 (Homo sapiens), A8MUK1. 47,000 tested, 6.5% active. purified USP17, Ub-rhodamine cleavage fluorescence, 3 h
USP10 block – inhibitors of human USP10 deubiquitinase. Ubiquitin carboxyl-terminal hydrolase 10 (Homo sapiens), Q14694. purified USP10, Ub-rhodamine fluorescence, 60 min. inhibition, % at 20 µM. 47,000 tested, 1.1% active. AID 1645856, 2021
USP8 block – inhibitors of human USP8 deubiquitinase. Ubiquitin carboxyl-terminal hydrolase 8 (Homo sapiens), P40818. purified USP8, Ub-rhodamine cleavage fluorescence, 30 min. inhibition, % at 20 µM. 47,000 tested, 4.2% active
Target sequence (P40818 whole entry, looked up): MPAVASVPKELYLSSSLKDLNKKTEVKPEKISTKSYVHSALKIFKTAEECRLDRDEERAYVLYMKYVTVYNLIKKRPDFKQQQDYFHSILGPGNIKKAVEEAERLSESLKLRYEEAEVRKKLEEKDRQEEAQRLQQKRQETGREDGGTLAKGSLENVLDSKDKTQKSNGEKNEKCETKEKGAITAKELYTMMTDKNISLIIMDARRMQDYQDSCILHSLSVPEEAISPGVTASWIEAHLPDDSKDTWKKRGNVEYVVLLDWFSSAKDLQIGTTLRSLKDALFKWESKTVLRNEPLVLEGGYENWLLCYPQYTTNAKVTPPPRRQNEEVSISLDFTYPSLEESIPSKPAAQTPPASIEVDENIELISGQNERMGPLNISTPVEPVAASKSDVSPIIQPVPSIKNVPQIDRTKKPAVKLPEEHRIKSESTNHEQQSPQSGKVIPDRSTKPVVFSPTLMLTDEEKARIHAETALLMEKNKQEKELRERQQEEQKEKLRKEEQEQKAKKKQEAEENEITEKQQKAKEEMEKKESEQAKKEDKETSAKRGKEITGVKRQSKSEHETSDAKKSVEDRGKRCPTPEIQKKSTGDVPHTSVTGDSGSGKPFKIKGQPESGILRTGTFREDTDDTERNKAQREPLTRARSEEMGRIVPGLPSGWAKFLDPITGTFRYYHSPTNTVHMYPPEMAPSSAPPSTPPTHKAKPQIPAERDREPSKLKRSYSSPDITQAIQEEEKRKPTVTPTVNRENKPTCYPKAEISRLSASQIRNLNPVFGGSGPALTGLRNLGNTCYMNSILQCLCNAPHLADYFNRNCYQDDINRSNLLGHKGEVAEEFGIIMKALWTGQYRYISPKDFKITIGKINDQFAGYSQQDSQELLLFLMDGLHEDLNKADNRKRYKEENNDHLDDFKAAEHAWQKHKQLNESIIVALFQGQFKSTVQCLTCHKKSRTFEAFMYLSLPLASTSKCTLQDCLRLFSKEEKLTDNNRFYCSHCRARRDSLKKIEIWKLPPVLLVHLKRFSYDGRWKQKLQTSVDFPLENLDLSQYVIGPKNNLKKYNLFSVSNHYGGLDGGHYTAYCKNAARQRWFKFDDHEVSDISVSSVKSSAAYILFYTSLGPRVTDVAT
Numbers without * were called inactive; / = no result given. A selection: hits, their analogues and other compounds. The true share with any hit is near 14%. Cut-off read from the data, not from the text of the source: active = inhibition above about 30%; inactive = the rest.

SMILES | USP28 block | USP30 block | USP17 inh | USP10 block | USP8 block
Cc1ccc(CN2CCCn3nc(C(=O)NCc4ccccc4C)cc3C2=O)cc1 | 9 | 52* | 50* | 4 | 14
COc1cccc(NC(=O)CCc2nnc3n(CCCOC(C)C)c(=O)c4ccccc4n23)c1 | 70* | 89* | 69* | 4 | 81*
CCOc1ccccc1NC(=O)CNc1cc(C(F)(F)F)ccc1N1CCOCC1 | 17 | 33* | 17 | 2 | 26
COc1ccccc1NS(=O)(=O)c1cc(NC(=O)c2cccc(-c3ccc(O)cc3)c2)ccc1C | 7 | 30* | 35* | 13 | 0
CC(=O)Nc1ccc(NC(=O)C2(c3ccc(Cl)cc3)CCC2)cc1 | -1 | 16 | 45* | 1 | -1
CS(=O)(=O)N(CC(=O)N1CCC(Cc2ccccc2)CC1)c1ccccc1Cl | 9 | 17 | 4 | 0 | 0
O=C(c1ncccc1O)N1CCCC(O)(CN2CCC(F)(F)CC2)CC1 (centres undefined) | -1 | 3 | 11 | 0 | 6
Cc1ccc(C(=O)c2cn(CC(=O)Nc3ccccc3)c3ccccc3c2=O)cc1 | 23 | 35* | 37* | 46* | 97*
COc1ccc(CCNCc2c(C(=O)O)c(C)n(-c3ccccc3)c2C)cc1OC | -9 | -20 | -12 | -3 | -13
CCOC(=O)C1CCN(c2nn3c(C)nnc3c3ccccc23)CC1 | -10 | -2 | -8 | 2 | 4
COc1ccc(C(=O)c2nc(N3CCOCC3)c3c4c(sc3n2)CCCC4)cc1 | / | / | -9 | -4 | -7
CCOc1cccc2sc(N(Cc3cccnc3)C(=O)CCc3ccccc3)nc12 | 22 | 80* | 6 | 8 | -2
Cc1c(NS(=O)(=O)c2ccc(C(C)C)cc2)c(-n2cnnc2)nn1C | -6 | 0 | -1 | 0 | -21
COc1ccc(-c2nonc2NC(=O)C(c2ccccc2)c2ccccc2)cc1OC | 12 | 51* | 0 | 6 | 21
CC1=C(C(=O)Nc2ccccc2)C(c2cccc(OCc3ccc(F)cc3)c2)n2ncnc2N1 (centres undefined) | -5 | 1 | -11 | 2 | -11
O=C(NCc1ccc(-c2nc3cnccc3o2)cc1)c1ccccc1F | 19 | 13 | 68* | -1 | -3
Cc1ccc(-n2c(Cc3cccc4ccccc34)nnc2SCC(=O)NC2CCS(=O)(=O)C2)c(C)c1 (centres undefined) | 0 | -1 | 42* | 0 | 24
CCOc1ccccc1-c1noc(CCCC(=O)Nc2ccccc2)n1 | -4 | -12 | -10 | -2 | -18
O=C(NCCCN1CCCC1)c1ccc(CS(=O)(=O)c2ccc(Br)cc2)o1 | -6 | -24 | 40* | -4 | -3
CCNC(=O)C1(Cc2cc(-c3ccccc3)no2)CCCN(C(=O)C2CCCC2)C1 (centres undefined) | -11 | 7 | -4 | -5 | -15
O=C1CCCC[C@@H]2[C@H](CCN2Cc2ccc3ncccc3c2)N1Cc1ccccc1F | -23 | -65 | 8 | -2 | 47*
O=C(CN(Cc1ccccc1Cl)C(=O)CCC(=O)Nc1ccccn1)NCc1ccco1 | -1 | 0 | -8 | 1 | 0
CC1Cc2ccccc2N1S(=O)(=O)c1cccc(C(=O)OCC(=O)Nc2ccc3c(c2)OCO3)c1 (centres undefined) | 8 | -57 | -3 | 8 | 37*
CN1C(=O)OC[C@@H]2CCN(S(=O)(=O)c3ccc(C(F)(F)F)cc3)C[C@H]21 | -9 | -3 | 18 | 4 | 4
O=C(c1ccc(Br)o1)N(Cc1ccccc1Cl)c1ccccn1 | 31* | 21 | 18 | 5 | -12
SMILES | USP28 block | USP30 block | USP17 inh | USP10 block | USP8 block
Cc1ccc2cc3c(nc2c1)N(C(=O)c1cccc(Br)c1)CC3 | -5 | -6 | 18 | -3 | 7
Cc1c(CC(=O)Nc2nn[nH]n2)c(=O)oc2cc3c(cc12)CCC1(CCCCC1)O3 | 21 | 58* | 0 | 21 | -253
COc1c(C)c(C(O)C(C)O)c2[nH]c3ccc(CC=C(C)C)cc3c2c1O (centres undefined) | 48* | 48* | 99* | 4 | 63*
O=C(COc1ccc(N2CC(C(=O)NCc3ccccc3)CC2=O)cc1)Nc1ccccc1Cl (centres undefined) | 12 | 52* | 56* | 49* | 59*
CN(C)c1ccc(-c2noc([C@@H]3CCCN3Cc3cccnc3)n2)cn1 | 4 | -40 | 3 | -1 | -5
CCOC(=O)c1c(C)oc2ccc(N(C(=O)c3ccncc3)S(=O)(=O)c3ccc(OCC)cc3)cc12 | 38* | -12 | -17 | 0 | -30
Cc1ccc(C(=O)NCc2ccc(C(=O)Nc3ccccc3C)o2)cc1 | 10 | 1 | -6 | 0 | -6
O=C1c2c(O)cccc2C2(Oc3cccc4cccc(c34)O2)C2OC12 (centres undefined) | 60* | 33* | 98* | 34* | 84*

High-throughput results from PubChem.
